This passage reports Potency results from PubChem BioAssay (NCATS).

Structures are written as SMILES. Activity calls are given as the source filed them. Entries that show only a call come without a potency. Calls follow the shape of the dose curve; as a rule, active = well fitted cell-killing curve with a large enough effect; inconclusive = small, poorly fitted or top-dose-only effect, or effect the other way; inactive = flat fitted curve, though single readings scatter.

The nature of the assay: MultiTox-Fluor Cytotoxicity Assay - LYMP1-003 - Dead Cells (AID 961).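 Also: cells exposed to compound for 16 h at 37 °C; nearly all actives have a fitted effect of over 70% in size.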 The note with it: LYMP1-003 lymphoblastoid cells, dead-cell protease fluorescence; series mostly up to 92.2 µM. The source says:
NIH Chemical Genomics Center [NCGC]
NIH Molecular Libraries Screening Centers Network [MLSCN]
National Institutes of Environmental Health Sciences [NIEHS]
National Toxicology Program [NTP]
We have developed a 1536-well cell-based assay for quantitative high throughput screening (qHTS) against a number of cell lines to determine in vitro cytotoxicity of small molecules. This particular assay uses a human lymphoblastoid cell line (LYMP1-003) purchased from Coriell Institute.
NCGC Assay Protocol Summary:
The MultiTox-Fluor Cytotoxicity Assay (Promega) is a homogeneous method to simultaneously measure the relative number of live and dead cells in culture by detecting changes in cell membrane integrity. There are two fluorogenic peptide substrates in the assay reagent. Viable cells are determined when the cell-permeant substrate (GF-AFC) enters the cell and is cleaved by protease from live cells resulting in liberated fluorophore. This live-cell protease activity restricted to viable cells is proportional to cell number. The dead cells are determined by using fluorogenic cell-impermeant peptide substrate (bis-AAF-R110) which cleaved by dead cell proteases leaking from damaged cell membrane.
Using the MultiTox-Fluor Cytotoxicity Assay, the relative number of dead cells was measured in the lymphoblastoid cell line with complete culture medium following compound treatment for 16 hours. The assay was performed in opaque black Kalypsys 1536-well plates. In the screen, tetraoctylammonium bromide was used as positive control. Library compounds were measured for their ability to cause acute toxicity in the cell line, as reflected by an increase in dead cell protease activity, in a concentration-dependent manner. Data were normalized to the controls for basal activity (DMSO only) and 100% stimulation (15 uM tetraoctylammonium bromide). AC50 values were determined from concentration-response data modeled with the standard Hill equation.
qHTS protocol for MultiTox-Fluor Cytotoxicity assay
[Step] [Parameter] [Value] [Description]
1. Reagent; 5 uL; 2500 lymphoblastoid cells/well
2. Time; 5 hr; 37 C incubation
4. Controls; 23 nL; Tetraoctylammonium bromide 6.4pM to 92 uM
5. Time; 16 hr; 37 C incubation
6. Reagent; 5 uL; MuliTox-Fluor Assay reagent
7. Time; 60 min; Room Temperature
8. Detection; dead-cell fluorescence (Ex/Em=485/520); EnVision plate reader
Keywords: cytotoxicity, lymphoblastoid cell line, fluorescence, NTPHTS, NTPHTS_NCGC, NIEHS, EPA, DSSTox, MLSMR, MLSCN, NIH Roadmap, qHTS, NCGC
Consider `CCCCCCCCCCCCCl`, for which the Potency entry is “inactive”.

Turning to `ClC(Cl)C(Cl)Cl`, the Potency result is “inactive”.

Take `COc1cc(-c2ccc(N)c(OC)c2)ccc1N`: the Potency result is “inactive”.

Take `ClCCCCl`: the Potency result is “inactive”.

Turning to `O=[N+]([O-])c1cccc2c([N+](=O)[O-])cccc12`, the Potency result is “inactive”.

For the compound `Cc1cccc(C)c1N`, the Potency result was “inactive”.

On to `NC1CCC(CC2CCC(N)CC2)CC1` (stereo not given), for which the Potency entry was “inactive”.

In the case of `CCCCOCC1CO1` (stereo not given), the Potency result was “inactive”.

Regarding `O=P(OCCCl)(OCCCl)OCCCl`, the Potency entry is “inactive”.

`CCOC(=O)CBr`: the Potency entry was “inactive”.

`O=[N+]([O-])c1ccc(O)c([N+](=O)[O-])c1`: the Potency result was “inactive”.

For the compound `C=CC(=O)OC`, the Potency entry is “inactive”.

`Cl/C=C/Cl`: the Potency result is “inactive”.

For the compound `O=C(Cc1ccccc1)OCc1ccccc1`, the Potency result is “inactive”.

With `c1ccc(NNc2ccccc2)cc1`, the Potency entry was “inactive”.

Turning to `Cc1ccc(N)cc1N`, the Potency entry was “inactive”.

For the compound `C=COC(C)=O`, the Potency result is “inactive”.

With `CCCCCc1cc(O)cc(O)c1`, the Potency result is “inactive”.

For the compound `Oc1cc(Cl)c(Cl)c(Cl)c1Cl`, the Potency result was “inactive”.

In the case of `C=CCBr`, the Potency result was “inactive”.

`C=CCCl`: the Potency entry was “inactive”.

In the case of `BrCCc1ccccc1`, the Potency entry was “inactive”.

For the compound `CN(C)N=O`, the Potency entry was “inactive”.

Consider `CC(=O)CCC(C)=O`, for which the Potency entry is “inactive”.

Take `O=[N+]([O-])c1ccc2c3c(cccc13)CC2`: the Potency entry is “inactive”.

For the compound `COC(C)(C)C`, the Potency result was “inactive”.

In the case of `OCC(Cl)CCl` (stereo not given), the Potency entry is “inactive”.

For `CC(=O)[O-].CC(=O)[O-].CC(=O)[O-].[Cr+3]`, the Potency entry was “inactive”.

Take `C[N+](=O)[O-]`: the Potency entry is “inactive”.

On to `CC(C)C#N`, for which the Potency result is “inactive”.

With `Nc1ccc(Cc2ccc(N)cc2)cc1`, the Potency result is “inactive”.

Turning to `CCCBr`, the Potency result is “inactive”.

On to `CN=C=O`, for which the Potency result was “inactive”.

In the case of `CCCCC#N`, the Potency entry is “inactive”.

Consider `Nc1cc(Cl)cc(C(=O)O)c1Cl`, for which the Potency entry is “inactive”.

As for `Nc1ccc2ccccc2c1`, the Potency entry was “inactive”.

In the case of `CCOS(C)(=O)=O`, the Potency entry was “inactive”.

Regarding `COc1ccccc1N`, the Potency result was “inactive”.

`Oc1c(Cl)cccc1Cl`: the Potency result was “inactive”.

Consider `Nc1cc(Cl)ccc1Cl`, for which the Potency result was “inactive”.
